Drawing on ChEMBL document CHEMBL3988442, “University of Dundee, Small-Polar-MMV Screening Library” (2021), this text covers Percent Effect for 50 molecules.

In experiment [1] the target is T1, Aspartate--tRNA(Asp/Asn) ligase (Mycobacterium tuberculosis (strain ATCC 25618 / H37Rv)) (UniProt P9WFW3). Also: in the data most compounds retested in dose-response had high values.
T1 sequence (whole entry): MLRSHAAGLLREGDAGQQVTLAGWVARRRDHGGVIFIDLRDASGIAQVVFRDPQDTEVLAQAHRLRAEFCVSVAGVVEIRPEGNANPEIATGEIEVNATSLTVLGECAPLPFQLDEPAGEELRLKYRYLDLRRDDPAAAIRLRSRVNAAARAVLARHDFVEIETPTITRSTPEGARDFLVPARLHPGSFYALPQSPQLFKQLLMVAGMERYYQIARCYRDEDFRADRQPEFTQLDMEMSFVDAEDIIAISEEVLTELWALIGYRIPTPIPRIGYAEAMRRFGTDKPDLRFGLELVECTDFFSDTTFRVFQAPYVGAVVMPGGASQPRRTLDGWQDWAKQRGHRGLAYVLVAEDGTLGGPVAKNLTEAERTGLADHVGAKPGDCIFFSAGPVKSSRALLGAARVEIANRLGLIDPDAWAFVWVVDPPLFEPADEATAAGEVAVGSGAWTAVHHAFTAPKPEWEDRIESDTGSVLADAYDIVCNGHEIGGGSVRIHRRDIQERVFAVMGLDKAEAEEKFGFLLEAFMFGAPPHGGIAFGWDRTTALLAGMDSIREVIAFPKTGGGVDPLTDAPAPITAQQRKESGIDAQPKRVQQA
In words: Assay for Asp RNA synthetase-1 from Mycobacterium tuberculosis. The conditions noted are these: 30 µM. Format: functional. Set-up: scale not given: direction of the effect not stated beside the values.

The target of experiment [2] is Shiga toxin 2 (Escherichia coli O157:H7) (UniProt P09385+P09386). In words: E. coli 0.157:H7 Shiga Toxin SOP - stx2 screening assay. Format: functional. Set-up: scale not given: direction of the effect not stated beside the values. The conditions noted are these: 30 µM.

As to `O=C(c1ccc(Cl)c(Cl)c1)N1CCCC(n2cncn2)C1` (stereo not given), the values for the Percent Effect in experiment [1] and in experiment [2] were -2.85% and 15.6%, respectively.

As for `CN1CCC(Cc2cc(Nc3ncccn3)ncn2)CC1`, the Percent Effect in experiment [1] was 7.7%; in experiment [2], 7.59%.

As to `CCn1nc(CNC(=O)C2CC(=O)N(C3CCCC3)C2)c2ccccc21` (stereo not given), the Percent Effect in experiment [1] is 2.02%; in experiment [2], -13.1%.

For `COc1ccccc1[C@@H]1CN(C(=O)c2csc(C)n2)C[C@H]1C(=O)O`, the Percent Effect was 2.17% in experiment [1] and -9.43% in experiment [2].

In the case of `Fc1ccc(CN2CCCC2c2cncc(-n3ccnc3)n2)cc1` (stereo not given), the Percent Effect in experiment [1] worked out at 3.75%; in experiment [2] it was 24.5%.

Turning to `Cc1cc(C)n(CC(=O)N2CCC(NS(C)(=O)=O)CC2)n1`, the results for the Percent Effect in experiment [1] and in experiment [2] were -2.75% and 32.8%, respectively.

Regarding `CC(O)CN1CCN(C(=O)c2cc3ccccc3[nH]c2=O)CC1` (stereo not given), the Percent Effect in experiment [1] was -2.04%; in experiment [2], 2.32%.

Regarding `c1ncn(CC2CCCCN2Cc2csc(C3CCCC3)n2)n1` (stereo not given), the Percent Effect in experiment [1] is -7.74%; in experiment [2], -35.6%.

Regarding `CC(C)OCCOCc1cccc(NC(=O)NCc2ccncc2)c1`, the Percent Effect was 13% in experiment [1] and -69.6% in experiment [2].

As for `CCn1cnnc1CNC(=O)c1cc(Cl)ccc1OC`, the results for the Percent Effect in experiment [1] and in experiment [2] were 0.48% and -24.3%, respectively.

As for `O[C@]1(c2ccccn2)CC[C@@H]2CN(Cc3cccc4ncccc34)C[C@@H]21`, the Percent Effect is 0.581% in experiment [1] and -21.3% in experiment [2].

Regarding `O=C(NCc1cc[nH]n1)NC1CCCN(c2ncccn2)C1` (stereo not given), the Percent Effect in experiment [1] was -4.43%; in experiment [2], -3.98%.

Regarding `Cc1nc(N2CCN(C)CC2)ncc1C(=O)N1CCC(O)(CO)CC1`, the results for the Percent Effect in experiment [1] and in experiment [2] were 3.4% and 5.75%, respectively.

With `Cc1nn(C)c(N(C)C)c1CNCc1cccc(OCCN(C)C)c1`, the Percent Effect was -1.92% in experiment [1] and 27.4% in experiment [2].

Take `CN(C)CC1(O)CCN(S(=O)(=O)c2ccc(F)c(F)c2)C1` (stereo not given): the Percent Effect was -2.99% in experiment [1] and 4.61% in experiment [2].

Take `c1ncn(CC2CCCN(Cc3nc(C4CC4)no3)C2)n1` (stereo not given): the Percent Effect in experiment [1] is -2.51%; in experiment [2], -1.62%.

For `CC(=O)N1CCCn2nc(CNS(=O)(=O)N3CCCCCC3)cc2C1`, the Percent Effect in experiment [1] was -7.71%; in experiment [2], -4.22%.

As to `Cc1occc1C(=O)NCc1ccc(N2CCCC(C(N)=O)C2)cc1` (stereo not given), the Percent Effect in experiment [1] was 1.75%; in experiment [2], -14.7%.

Consider `Cc1nc2ccccc2c(=O)n1CCC(=O)N1CCNC(=O)C1`, for which the results for the Percent Effect in experiment [1] and in experiment [2] were -5.81% and 27.4%, respectively.

Regarding `CC(C)N1CCn2c(nc3cc(C(N)=O)ccc32)C1`, the Percent Effect in experiment [1] is 0.319%; in experiment [2], -34%.

Take `O=C(c1ccncc1)N1CCCC2(COCCN(c3ccccc3)C2)C1` (stereo not given): the values for the Percent Effect in experiment [1] and in experiment [2] were 2.82% and -1.46%, respectively.

For the molecule `CN(C)C1CCN(C(=O)NCc2ccccc2Cn2cncn2)CC1`, the Percent Effect in experiment [1] is -2.31%; in experiment [2] it was 0.165%.

For the molecule `CCOc1ncccc1C(=O)N1CCCCC1c1nccs1` (stereo not given), the Percent Effect was -1.77% in experiment [1] and 2.91% in experiment [2].

Take `COC(=O)c1cccc(OCCn2nc(-c3cccs3)oc2=O)c1`: the Percent Effect worked out at 3.9% in experiment [1] and 25% in experiment [2].

Regarding `Cc1ccc(C)c(OC2CCN(C(=O)c3ccc(C)[nH]c3=O)CC2)c1`, the Percent Effect in experiment [1] is -5.01%; in experiment [2], 16%.

As for `Cc1nc(C2CCCN(C(=O)CCCn3cccn3)C2)no1` (stereo not given), the Percent Effect was -5.28% in experiment [1] and -27.3% in experiment [2].

`Cn1c(CN2CCCC2c2noc(C3CC3)n2)cc(=O)n(C)c1=O` (stereo not given): the Percent Effect is -4.22% in experiment [1] and -7.03% in experiment [2].

Turning to `Cn1cc(CN2CCCC3(CCCN3S(C)(=O)=O)C2)cn1` (stereo not given), the Percent Effect in experiment [1] is 6.18%; in experiment [2], -11.1%.

For the molecule `CCOCCn1nc(C)cc1C(=O)N1CC[C@](C)(O)[C@H](C)C1`, the Percent Effect is -4.03% in experiment [1] and 4.67% in experiment [2].

Regarding `O=C(CCC1CCCO1)NS(=O)(=O)c1ccc(Cl)cc1` (stereo not given), the results for the Percent Effect in experiment [1] and in experiment [2] were -1.43% and 21.6%, respectively.

Take `CCc1ncncc1C(=O)N1CCN(Cc2c(C)noc2C)CC1`: the Percent Effect in experiment [1] was 0.0281%; in experiment [2], 36.8%.

Take `CC(C)=CCN(C)C1CCCN(Cc2noc(C)n2)C1` (stereo not given): the Percent Effect in experiment [1] stood at 3.23%; in experiment [2] it was 25.2%.

Consider `CCc1nccn1-c1cncc(C2CCCN2Cc2cccnc2)n1` (stereo not given), for which the Percent Effect was 5.87% in experiment [1] and -37.2% in experiment [2].

`CN(C)C(=O)Cc1nc(CN2CCn3c(nnc3C3CC3)C2)cs1`: the Percent Effect in experiment [1] is -1.22%; in experiment [2], 10.2%.

As for `COCCO[C@H]1CCN(C(=O)c2ccc[nH]2)[C@H]1Cc1ccncc1`, the values for the Percent Effect in experiment [1] and in experiment [2] were -0.0147% and -2.78%, respectively.

For `O=S(=O)(c1ccccc1)N1CCCN(CCCn2ccnc2)CC1`, the Percent Effect in experiment [1] was -2.67%; in experiment [2], -12.6%.

With `O=C(c1ccn(-c2cccc(F)c2)n1)N1CCCC(n2cccn2)C1` (stereo not given), the Percent Effect is -2.68% in experiment [1] and 1.81% in experiment [2].

Consider `CC(C)c1noc(CN(Cc2cccs2)C2CC2)n1`, for which the Percent Effect in experiment [1] was -0.416%; in experiment [2] it was -48.4%.

`CC(=O)Nc1nc(C2CCN(CC(N)=O)CC2)cs1`: the results for the Percent Effect in experiment [1] and in experiment [2] were -7.79% and -8.65%, respectively.

As for `O=C(NC[C@H]1OC[C@@H]2CCN(C(=O)c3ccco3)C[C@@H]21)C1CC1`, the figures for the Percent Effect in experiment [1] and in experiment [2] were 3.37% and -7.69%, respectively.

As for `Cn1cc(CN2CC[C@@H]3[C@@H](CCC(=O)N3CCC3=CCCCC3)C2)cn1`, the Percent Effect in experiment [1] was 0.0912%; in experiment [2], -13%.

`O=S(=O)(C1CC1)N1CCO[C@H]2[C@H](OCC3CCCC3)CC[C@@H]21`: the Percent Effect in experiment [1] came to 0.291%; in experiment [2], 8.36%.

In the case of `O=C(C1=CCCC1)N1C[C@H](Oc2cccnc2)[C@H]2OCCC[C@H]21`, the Percent Effect in experiment [1] was -2.63%; in experiment [2], -10.5%.

Turning to `Cc1noc(C)c1C(=O)N1CCCC1c1c(C)nn(C)c1Cl` (stereo not given), the values for the Percent Effect in experiment [1] and in experiment [2] were -3.2% and -9.41%, respectively.

As for `OC(CN1CCCCCCC1)c1ccc(F)cc1` (stereo not given), the Percent Effect is -2.26% in experiment [1] and 10.8% in experiment [2].

For `Cn1cnnc1S(=O)(=O)C1CCN(S(=O)(=O)c2c(Cl)cccc2Cl)CC1`, the Percent Effect was -0.575% in experiment [1] and 0.759% in experiment [2].

Take `CC(C)CC(CNC(=O)NCc1cc[nH]n1)N1CCOCC1` (stereo not given): the Percent Effect in experiment [1] is -6.68%; in experiment [2], -30.7%.

As to `OCC1CCCCN1c1ccc(-c2nc(-c3ccccc3F)no2)cn1` (stereo not given), the Percent Effect in experiment [1] is -6.87%; in experiment [2], -36.1%.

Consider `CC(=O)N1CC(=O)N(c2cnn(C)c2)CC12CCN(Cc1ccsc1)C2` (stereo not given), for which the Percent Effect in experiment [1] is 4.83%; in experiment [2], -25.5%.

Consider `Cc1ccc(F)cc1S(=O)(=O)NCc1cccnc1N(C)C`, for which the Percent Effect in experiment [1] is 4.75%; in experiment [2], -16.9%.
